Bioassay records from PubChem.
HepG2 viability = kills HepG2 cells in TGF-b inhibitor counter-screen; AID 588856; HepG2 CAGA-GFP viability, ATP luminescence, 18 h; Potency, µM (titrated, usually from 46.1 µM), inactives show at the highest dose activity change, negative = cytotoxicity, hits mostly cytotoxic; 410,000 tested, 0.76% active; also: potency is read from the fitted curve at half-maximal effect
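HepG2 CAGA-GFP cells (1000/well, DMEM with 1% FBS) received compound, then TGF-beta at 500 pg/mL final, and were incubated 18 hours at 37 degrees C. Viability was read by CellTiter-Glo luminescence. Media-only wells were set as complete cell-killing and DMSO as no toxicity.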
TGFb SMAD3 inh = TGF-b pathway inhibition; HepG2 CAGA-GFP TGF-b/SMAD3 reporter, GFP fluorescence, 18 h; TGF-beta stimulated, 500 pg/mL final; 410,000 tested, 1.2% active; Potency, µM (titrated, usually from 46.1 µM), for inactives: at the top dose activity, negative = inhibition, hits mostly inhibitors; also: potency is read from the fitted curve at half-maximal effect; % is scaled to controls: 0 for no effect and ±100 for the full control effect; nearly all actives have a fitted effect of over 65% in size
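TGF-beta reporter screen: HEPG2 CAGA-GFP, 1% FBS, 500 pg/mL TGF-beta final, 18 h; per-cell GFP summed per well; curves fitted and categorized by class.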
mIDH1 inhibitor = human IDH1 R132H inhibition | O75874 | IDH1-R132H enzyme, NADPH consumption, diaphorase/resazurin fluorescence | Potency, µM (top dose mostly 76.6 µM), for inactives: at the highest dose activity change, negative = inhibition, actives largely listed as inhibitors | 390,000 tested, 0.093% active | AID 602179; also: potency is read from the fitted curve at half-maximal effect; % is scaled to controls: 0 for no effect and ±100 for the full control effect; nearly all actives have a fitted effect of over 65% in size
Target sequence (O75874 whole entry R132H, stated change not applied): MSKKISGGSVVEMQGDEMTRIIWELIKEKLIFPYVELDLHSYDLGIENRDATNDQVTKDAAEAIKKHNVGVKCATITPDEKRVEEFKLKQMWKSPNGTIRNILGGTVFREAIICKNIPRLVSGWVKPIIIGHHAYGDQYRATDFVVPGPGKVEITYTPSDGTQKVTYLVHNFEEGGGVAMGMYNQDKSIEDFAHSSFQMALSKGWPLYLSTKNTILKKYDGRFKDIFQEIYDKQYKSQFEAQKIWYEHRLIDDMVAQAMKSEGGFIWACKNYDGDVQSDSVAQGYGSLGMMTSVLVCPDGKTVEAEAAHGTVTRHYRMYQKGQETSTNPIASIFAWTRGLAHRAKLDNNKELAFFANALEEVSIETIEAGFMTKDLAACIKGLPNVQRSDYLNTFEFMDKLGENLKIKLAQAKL
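IDH1-R132H (0.5 ug/mL) preincubated 30 min with compound, then NADPH (0.016 mM) and alpha-KG (2 mM) added; 80 min at RT, pH 7.5. Remaining NADPH coupled via diaphorase/resazurin to fluorescence (540/590 nm); concentration-response curves normalized to no-enzyme control.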
LDHA block = LDHA (human) enzyme inhibition; P00338; purified LDHA, NADH/diaphorase-resazurin fluorescence; stronger effect = lower value; activity change, % (values are at about 110 or 230 µM); 480,000 tested, 0.15% active; AID 1347041; in the data active = activity change below about -30%; inconclusive = mostly about -25% to -30%;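 also: plate controls were DMSO wells for no effect and wells without enzyme for full effect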
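Enzyme activity of human lactate dehydrogenase 5 (2 nM; 0.06 mM NADH, 0.2 mM pyruvate, 5 min, RT) is measured via a resazurin/diaphorase fluorescence readout of residual NADH.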
ATXN viability = viability counter-screen for ATXN expression inhibitors. S2 cells (HEK-293 line with an ATXN2-luciferase reporter) viability, CellTiter-Fluor protease fluorescence, 24 h. Potency, µM (titrated, usually from 56.7 µM), usual class: cytotoxic. 400,000 tested, 0.49% active; also: potency is read from the fitted curve at half-maximal effect; nearly all actives have a fitted effect of over 40% in size
ATXN2 expr inh = ATXN2 expression inhibition | HEK-293 ATXN2-luciferase reporter, luminescence, 24 h | Potency, µM (top dose mostly 57 µM), for the others: top-dose activity change, negative = inhibition, actives largely listed as inhibitors | 360,000 tested, 0.72% active | AID 1745845; also: potency is read from the fitted curve at half-maximal effect; % is scaled to controls: 0 for no effect and ±100 for the full control effect; nearly all actives have a fitted effect of over 55% in size
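qHTS (up to 57 uM final) was run with 24 h compound exposure of reporter cells at 37 °C. Each well was multiplexed: SteadyGlo luminescence measured ATXN2-luciferase expression after a fluorogenic Gly-Phe-AFC viability readout (25 uM final).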
An asterisk follows results filed as active; i = inactive; ? = inconclusive; . = no result given. This is a sample that favours compounds with a hit; in the whole collection about 2.2% have one here. Unless noted, calls follow the shape of the dose curve; as a rule, active = well fitted curve in the direction sought with a large enough effect; inconclusive = small, poorly fitted or top-dose-only effect, or another doubt; inactive = no such curve, though single readings can be large; an effect the other way counts as inactive or inconclusive.

SMILES | HepG2 viability | TGFb SMAD3 inh | mIDH1 inhibitor | LDHA block | ATXN viability | ATXN2 expr inh
CCOC(=O)c1ccc(NC(=O)CC2SC(c3cc4ccccc4oc3=O)=NC2=O)cc1 (centres undefined) | . | . | . | -30.6* | . | .
Cc1cccc(NC(=O)c2c(NC(=O)C(F)(F)F)sc3c2CCCCC3)c1 | -111.1% | 1.58µM* | -12.3% | -5.5 | . | .
NS(=O)(=O)c1ccc(CCN2C(=O)/C(=C\c3ccc(Cl)cc3)SC2=S)cc1 | 1.0% | -14.9% | 0.5% | -8.2 | . | 25.1µM*
Cc1ccc(S(=O)(=O)Nc2ccc(Cl)cc2)cc1NC(=O)c1cc2c(s1)CCCC2 | -36.4% | 12.6µM* | 3.4% | -1.7 | ? | -13.8%
CCCN1CCN(CCCNC(=S)Nc2ccc3nc(N4CCN(CC)CC4)cc(C)c3c2)CC1 | -26.4% | -2.7% | -7.4% | -0.9 | i | .
O=C(Nc1ccc(NC(=O)c2ccc([N+](=O)[O-])cc2[N+](=O)[O-])cc1)c1ccco1 | -5.2% | 1.7% | -0.7% | -15.3 | i | -13.1%
CC(=O)c1ccc(NC(=O)c2ccc([N+](=O)[O-])o2)cc1 | 15.8µM* | 12.6µM* | 6.2% | 7.6 | ? | .
Cc1cccc(NC(=O)CCC(=O)N/N=C/c2cccnc2)c1 | 13.4% | -2.2% | 3.1% | -19.2 | i | 1.9%
CCc1ccc(C2=NNC(=Nc3cccc(S(=O)(=O)N(C)C)c3)SC2)cc1 | -40.8% | 12.6µM* | -8.6% | -9.2 | ? | ?
CC(CCc1ccccc1)NC(=O)CSc1n[nH]c(-c2ccc(F)cc2)n1 (centres undefined) | -19.9% | 11.2µM* | 6.1% | 9.6 | . | .
COCCN1C(=O)N[C@@H](c2ccccc2)[C@H](C(C)=O)[C@H]1C | 16.5% | 1.7% | -4.5% | -8.2 | i | 0.2%
CCOc1ccc(-c2csc(/C(C#N)=C\c3ccc(O)c([N+](=O)[O-])c3)n2)cc1 | -6.7% | 5.01µM* | -18.8% | -4.7 | . | ?
NC(N)=N/N=C/c1cccc(Cl)c1Cl | -20.4% | -15.6% | 2.7% | 2.6 | i | -27.8%
COc1ccc(-c2csc(NC(=O)CCNC(=O)c3ccco3)n2)cc1OC | -22.3% | 5.0% | -7.0% | -3.8 | . | .
CC(C)CC1C(=O)N(Cc2cn(CCC3OCCO3)nn2)CCS(=O)(=O)N1Cc1ccc(-c2ccc(Cl)c(Cl)c2)cc1 (centres undefined) | -56.3% | 11.2µM* | -9.0% | -2.6 | . | ?
CC1CCN(S(=O)(=O)c2ccc(-c3nc(C#N)c(NCc4cccnc4)o3)cc2)CC1 | . | . | . | -10.6 | . | .
CC(=O)Nc1ccc(NC(=O)C(C)OC(=O)CSc2ccc(Br)cc2C)cc1 (centres undefined) | -4.8% | -4.9% | -1.9% | -5.0 | i | -11.0%
CCN1CCN(Cc2ccc(NC(=O)c3ccc(C)c(NC(=O)c4nccn4C)c3)cc2C(F)(F)F)CC1 | -22.7% | ? | 12.0% | -0.1 | i | -7.5%
COc1ccccc1CNc1nc(NCc2cccs2)nc2ccsc12 | -34.5% | 11.2µM* | . | -1.8 | ? | ?
CC(=O)c1cccc(NC(=O)c2ccc([N+](=O)[O-])o2)c1 | -90.3% | ? | -0.7% | 8.2 | ? | -17.8%
CN(CCCNC(=O)c1cccn2c(=O)c3ccccc3nc12)Cc1ccccc1 | -29.6% | 11.2µM* | 4.5% | -0.4 | ? | ?
COCCN1C(=O)N[C@@H](c2cccc(C(F)(F)F)c2)[C@H](C(C)=O)[C@H]1C | 17.8µM* | ? | 1.6% | -7.0 | i | 7.5%
COc1ccc(-c2csc(NC(=O)c3c(OC)cccc3OC)n2)cc1 | 14.1µM* | 4.8% | 7.2% | -0.5 | i | -23.7%
COc1ccc(CNCC(O)(c2ccccc2)c2ccc(F)cc2)cc1 (centres undefined) | -43.0% | ? | 4.6% | -4.7 | i | -23.3%
Cc1cscc1-c1cc2nc(NCCCN(C)C)n(C)c(=O)c2s1 | -11.1% | -7.7% | . | 3.2 | i | -17.4%
SMILES | HepG2 viability | TGFb SMAD3 inh | mIDH1 inhibitor | LDHA block | ATXN viability | ATXN2 expr inh
O=c1cc(-c2c(F)c(F)c(F)c(F)c2F)oc2ccccc12 | -60.7% | -5.5% | 0.8% | -2.6 | ? | 22.4µM*
O=C(Nc1ccc(Oc2cccnc2)cc1)C1CCN(Cc2cc(Cl)ccc2O)CC1 | -54.1% | 12.6µM* | 8.2% | -2.9 | ? | .
CN(Cc1ccccc1)C(=O)COC(=O)c1ccc(Br)c(S(=O)(=O)N2CCOCC2)c1 | -13.5% | -19.9% | -9.6% | -10.1 | i | -7.5%
CCN(CC)c1ccc(N=Cc2ccc([N+](=O)[O-])o2)cc1 | -76.6% | -29.5% | 13.8% | 28.8 | i | 0.4%
CCOC(=O)c1c(C)sc2c1N(C(=O)CN(CC)CC)c1cc(Cl)ccc1S2 | -14.2% | ? | 1.1% | -8.7 | ? | 31.6µM*
CCCCN(CC)C(=O)c1c[nH]c2ccc(S(=O)(=O)N(C)c3ccc(Cl)cc3)cc2c1=O | -1.7% | 4.4% | -15.2% | -1.6 | i | 5.2%
O=C1NC(Cc2ccccc2)c2nc3cc(F)c(F)cc3c(=O)n2-c2cc3ccccc3cc21 (centres undefined) | -21.2% | -2.5% | -11.3% | 0.2 | ? | -31.9%
CCN1C(=O)C(Cc2ccc(C)cc2)c2cc(Br)ccc21 (centres undefined) | . | . | . | 0.9 | . | .
Cc1cc(C)c(S(=O)(=O)/N=C2\C=C(Nc3ccc(C(=O)O)cc3)C(=O)c3ccccc32)c(C)c1 | 15.8µM* | ? | 4.8% | 41.4 | ? | 28.2µM*
COC(=O)COc1cc2oc(=O)cc(C)c2cc1Cl | . | . | . | -24.6 | . | .
CCCCCn1c(=N)n(CC(O)COc2cccc(C)c2)c2ccccc21 (centres undefined) | -107.3% | ? | -13.8% | -3.5 | 20µM* | 31.6µM*
CCN(CC)C(=O)[C@H]1C[C@H](CC(=O)NC/C=C(\C)CCC=C(C)C)C(=O)N2CCc3c([nH]c4ccc(Cl)cc34)[C@]12C | -3.3% | ? | -12.1% | -11.0 | i | -3.4%
CCN(CC(=O)NCc1ccc2c(c1)OCO2)S(=O)(=O)c1ccc(F)cc1 | -0.7% | -7.8% | 3.1% | -2.0 | i | 0.2%
CC(C)/C=C1\CC/C(=C\c2ccc(N(C)C)cc2)C1=O | 21.1% | -6.7% | 2.5% | -3.2 | i | 67.6%
COc1cc(-c2nc3ccc4ccccc4c3c3c2CCC3)cc(OC)c1OC | -7.1% | 6.3% | -0.3% | 0.3 | i | -18.1%
O=C1C(O)=C(c2ccccc2)C(c2ccccc2F)N1c1ccc(F)cc1 (centres undefined) | . | . | . | -40.8* | . | .
CCOC(=O)C(=NCC1CCCO1)NNc1ccccc1Cl (centres undefined) | 1.26µM* | -4.6% | 18.5% | -5.5 | i | -9.3%
Cc1cc(C)cc(NC(=O)c2ccc([N+](=O)[O-])o2)c1 | 12.6µM* | 11.2µM* | -1.6% | 6.9 | ? | ?
